Assay outcomes as filed in PubChem.
Only some compounds are listed: those with a hit (about 12% of all), similar ones and a draw of the others.
Pf growth 48h: inhibits P. falciparum growth in the first generation, 48 h; P. falciparum luciferase growth in erythrocytes, 48 h; Potency, µM (series often up to 28.7 µM), without a hit: at the highest dose activity change, negative = inhibition, actives largely listed as inhibitors; actives 5.9% (n = 310,000); note: % is set by controls: 0 for no effect and ±100 for the full control effect
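Growth was read as firefly luciferase luminescence after a 48 h, 37 C, 5% CO2 exposure of compounds to reporter-bearing P. falciparum cultures (0.1% parasitemia, 2% hematocrit final) in Albumax-supplemented RPMI 1640.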
Sm TGR inh: blocks Schistosoma mansoni thioredoxin glutathione reductase. actives 3% (n = 360,000). Q962Y6. AID 485364. purified TGR, DTNB reduction, TNB absorbance 405 nm. Potency, µM (titrated, usually from 114 µM), inactives show at the top dose activity change, negative = inhibition, usual class: inhibitors; note: % is set by controls: 0 for no effect and ±100 for the full control effect; nearly all actives have a fitted effect of over 60% in size
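TGR 20 nM + NADPH 100 uM (dispensed conc.), cpd preinc 15 min RT; start with NADPH (500 uM addition) then DTNB (15 mM addition). Kinetic TNB absorbance, 405 nm filter. Four-parameter Hill fit across titration.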
Pf growth 96h: P. falciparum growth inhibition at 96 hours. P. falciparum luciferase reporter growth, 96 h. Potency, µM (highest dose often 28.7 µM), for the others: at the top dose activity change, negative = inhibition, most hits filed as inhibitors. actives 6.9% (n = 320,000). AID 504834; note: % is set by controls: 0 for no effect and ±100 for the full control effect
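Readout is luminescence from an integrated firefly luciferase in P. falciparum. Red cells, 2% hematocrit and 0.05% parasitemia final, were cultured with compound through two parasite generations (96 hours) at 37 C, 5% CO2.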
AmpC detergent: AmpC beta-lactamase inhibition with detergent present. P00811. AmpC hydrolysis of nitrocefin, absorbance 480 nm, 0.01% Triton. Potency, µM (top dose mostly 114 µM), for inactives: top-dose activity change, negative = inhibition, most hits filed as inhibitors. actives 0.041% (n = 370,000). AID 485294;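 note: 0% = no-compound wells and -100% = no-enzyme wells; nearly all actives have a fitted effect of over 25% in size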
Target sequence (P00811 whole entry, looked up): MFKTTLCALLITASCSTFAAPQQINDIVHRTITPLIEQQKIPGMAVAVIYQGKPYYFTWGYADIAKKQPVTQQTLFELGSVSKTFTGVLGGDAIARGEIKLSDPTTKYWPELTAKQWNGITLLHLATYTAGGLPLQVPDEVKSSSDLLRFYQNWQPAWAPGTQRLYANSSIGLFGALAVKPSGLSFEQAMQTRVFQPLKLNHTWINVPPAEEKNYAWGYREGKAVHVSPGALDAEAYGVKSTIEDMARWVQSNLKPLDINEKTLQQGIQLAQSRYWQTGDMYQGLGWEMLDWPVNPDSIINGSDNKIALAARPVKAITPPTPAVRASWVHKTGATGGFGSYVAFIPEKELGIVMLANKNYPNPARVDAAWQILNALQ
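AmpC (5.3 nM in the dispensed reagent) in 20 mM phosphate pH 7.0 with 0.01% (detergent screen) or 0.0001% Triton X-100 was preincubated with compounds for 15 min at room temperature. Nitrocefin was then added from an 800 uM solution, and hydrolysis was followed at 480 nm.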
AmpC inh no detg: AmpC beta-lactamase inhibition without detergent | AmpC nitrocefin hydrolysis, absorbance 480 nm, 0.0001% Triton | Potency, µM (series often up to 57.1 µM), for the others: at the highest dose activity change, negative = inhibition, most hits filed as inhibitors | actives 0.52% (n = 330,000);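 note: plate controls were no compound for no effect and no enzyme for full effect; nearly all actives have a fitted effect of over 20% in size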
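20 mM phosphate pH 7.0 + 0.01% (detergent screen) or 0.0001% Triton X-100; 5.3 nM AmpC reagent; cpd preinc 15 min RT; nitrocefin (800 uM stock) to start; A480 q20 s × 4 min; Activity was normalised to no-enzyme and no-compound control wells.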
SARS PLpro yeast: inhibitors of SARS-CoV papain-like protease in yeast. S. cerevisiae expressing SARS-CoV PLpro, growth rescue. Potency, µM (doses to about 32.9 µM), inactives show at the top dose activity, positive = growth rescue, most hits filed as activators. actives 0.19% (n = 330,000); calls by dose curve; note: 0% is about no effect; nearly all actives have a fitted effect of over 55% in size
An asterisk follows results filed as active; ? = inconclusive; · = no result given; [ ] = remark or other dose. Unless noted, calls come from the whole dose curve; as a rule, active = well fitted curve in the direction sought with a large enough effect; inconclusive = small, poorly fitted or top-dose-only effect, or another doubt; inactive = no such curve, though single readings can be large; an effect the other way counts as inactive or inconclusive. Potency is the fitted concentration of half-maximal effect.

SMILES	Pf growth 48h	Sm TGR inh	Pf growth 96h	AmpC detergent	AmpC inh no detg	SARS PLpro yeast
O=C(CCl)NN=C(c1ccccc1)c1ccccc1	3.7%	11.2µM*	?	-0.3%	-25.1%	2.5%
COc1ccc(OC)c(NC(=O)CCc2c(C)nn(-c3ccc(N4CCCC4)nn3)c2C)c1	·	-3.5%	·	19.8%	·	·
COc1cccc(NC(=O)c2nc(S(C)(=O)=O)ncc2Cl)c1	13.4%	10µM*	30.4%	-12.5%	-0.5%	-2.6%
O=C(NC1=NCCS1)C12CC3CC(C1)CC(C(=O)NC1=NCCS1)(C3)C2	-17.2%	6.0%	-8.5%	-12.5%	-31.8%	4.6%
COC(=O)c1ccc(NC(=O)CN(c2cccc(C(F)(F)F)c2)S(C)(=O)=O)cc1	·	0.0%	·	2.0%	·	·
NC(=O)CSc1oc(-c2ccco2)nc1S(=O)(=O)c1ccc(Cl)cc1	-18.5%	20µM*	17.1%	2.5%	-19.0%	0.9%
CCOC(=O)c1c(C)n(-c2ccc(OC)cc2)c2ccc(O)c(CN(C)C)c12	?	-9.8%	7.38µM*	0.4%	53.1%	-2.7%
Cc1ccc(NC(=O)Cn2nc(C(=O)Nc3ccc(C)cc3)ccc2=O)cc1	-16.5%	-14.0%	13.1µM*	1.5%	-6.5%	22.4%
Cc1ccc(NC(=O)COC(=O)/C=C/c2ccco2)cc1S(=O)(=O)N(C)C	0.6%	25.1µM*	11.3%	-8.8%	-19.3%	-10.0%
Cn1cncc1C#Cc1c(C=O)[nH]c2ccccc12	8.28µM*	-27.3%	5.22µM*	2.1%	-18.2%	-2.1%
CCc1nnc(NC(=O)c2ccncc2)s1	36.0%	1.3%	37.9%	-13.7%	-3.4%	-1.8%
CCOC(=O)c1ccn(-c2nc(-c3cccc(OC)c3)cc(C(F)(F)F)n2)n1	·	-4.5%	·	1.5%	·	·
O=C(c1ccccc1)N1CCN(CC(O)COc2ccc(Br)cc2)CC1 (centres undefined)	-5.8%	-3.5%	9.28µM*	6.5%	187.6%	2.5%
CSc1nc(NCCCO)c2c3c(sc2n1)CN(C)CC3	?	-15.5%	5.22µM*	-4.0%	6.8%	-1.3%
CCc1ccc(-c2cc(C)no2)cc1S(=O)(=O)Nc1ccc(Cl)cc1	·	3.4%	·	-3.5%	·	·
O=C1CC(N2CCc3ccccc32)C(=O)N1c1ccc(F)cc1 (centres undefined)	12.4%	-1.4%[57.1 µM]	?	?	-11.8%	0.0%
Cc1ccc(S(=O)(=O)N(C)/N=C/c2ccc(N(C)C)cc2)cc1	·	-5.9%	62.1%	?	-20.8%	2.3%
Cn1c(N2CCN(C(=O)Nc3ccc(F)cc3)CC2)nc2ccccc21	?	-5.3%	-20.3%	-3.1%	-26.4%	1.0%
CC1Nc2ncnc(N3CCN(c4ccccc4)CC3)c2N(Cc2ccc(Br)cc2)C1=O (centres undefined)	13.1µM*	-19.2%	?	-5.2%	158.1%	-9.4%
CCOC(=O)c1ccc(NC(=O)Cn2nc(C)c3nn(-c4ccc(Cl)cc4)c(C)c3c2=O)cc1	·	4.9%	·	-8.5%	·	·
CCC(=O)c1ccc(OCC(O)CN2CCN(S(=O)(=O)c3ccc(NC(C)=O)cc3)CC2)cc1 (centres undefined)	?	6.5%	?	-5.3%	74.3%	-1.2%
CN(C)[C@@H]1C(=O)C(C(N)=O)=C(O)[C@@]2(O)C(=O)C3=C(O)c4c(O)ccc(Cl)c4[C@@](C)(O)[C@H]3C[C@@H]12	?	?	-26.2%	0.1%	-37.2%	-0.3%
COC(=O)C1=C(c2ccc(OC(F)(F)F)cc2)C[C@@H]2CC[C@H]1N2C(=O)NCc1ccc(F)cc1	?	4.8%	?	1.4%	70.6%	-0.4%
Cc1ccc(C(CC(=O)Nc2ccc(C)cc2C)N2Cc3ccccc3C2=O)cc1 (centres undefined)	·	-0.5%	·	1.5%	·	·
Cn1c(=O)c(-c2cc(=O)[nH][nH]2)c(O)c2ccccc21	14.8%	6.9%	35.5%[1.15 µM]	-5.8%	-45.0%	8.9%
SMILES	Pf growth 48h	Sm TGR inh	Pf growth 96h	AmpC detergent	AmpC inh no detg	SARS PLpro yeast
CCOC(=O)c1cnc2ccc(OC)cc2c1NCCc1ccc(OC)c(OC)c1	2.62µM*	2.2%	?	-2.4%	-17.1%	18.1%
Cc1cc(NC(=O)c2ccc3[nH]c(C)c(C)c3c2)ccn1	2.62µM*	15.9%	2.62µM*	6.9%	-19.2%	2.2%
ClCC1=Nc2cccc3cccc(c23)N1	4.15µM*	28.2µM*	4.65µM*	-9.7%	-19.7%	-1.2%
Cc1cc(O)c(CN2CC=C(c3ccccc3)CC2)cc1C(C)C	0.294µM*	-8.1%	0.262µM*	2.5%	-38.9%	2.3%
COc1cc(CNCCN2CCOCC2)ccc1OCc1cccc(Cl)c1	·	-1.8%	11.7µM*	-1.7%	26.4%	3.0%
Cc1ccccc1C(=O)OCCN1CCOCC1	8.7%	5.2%	8.28µM*	-2.7%	-13.6%	3.1%
COc1ccc(CCNC(=O)C(=O)NCCC2CCCCN2S(=O)(=O)c2ccccc2)cc1 (centres undefined)	14.7µM*	2.3%	0.0%	0.7%	-23.5%	0.0%
CCOC(=O)c1c(Nc2ccc(Cl)cc2)sc(/C=C2\C=Nc3ccccc32)c1O	4.15µM*	6.2%	·	-0.9%	-31.1%	5.7%
S=C1NCN(Cc2ccco2)CN1CCc1ccccc1	?	-0.5%	8.28µM*	-1.6%	-5.5%	2.4%
CC1(C)CC(=O)C2=C(C1)Oc1nc3ccccc3cc1C2C(C#N)C#N (centres undefined)	0.657µM*	0.0%	-1.0%	?	0.7%	-15.6%
O=C1CN(C(=O)/C=C/c2ccc(Br)cc2)CCN1	15.8%[0.00184 µM]	4.1%	37.6%	1.2%	-7.1%	0.3%
COc1cc(C#Cc2c(C=O)n(C)c3ccccc23)cc(OC)c1	?	-5.4%	?	1.3%	-16.3%	-1.8%
O=C(NCC(c1ccco1)S(=O)(=O)c1ccc(Cl)cc1)c1ccccc1F (centres undefined)	·	2.51µM*	·	14.5%	·	·
COC(=O)[C@]1(C)N[C@H](CN(C)S(=O)(=O)c2ccc(F)cc2)[C@@H]2C(=O)N(C)C(=O)[C@@H]21	·	·	·	·	-13.6%	1.1%
CCn1c(SCC(=O)C(C)(C)C)nnc1-c1cnccn1	-25.2%	-1.4%	8.0%	-7.2%	-5.6%	2.0%
Cc1cccc(N2CCN(C(=O)c3cc(COc4ccc(F)c(F)c4)on3)CC2)n1	26.5%	5.5%	22.7%	2.6%	49.3%	-1.6%
Cc1ccc(CNS(=O)(=O)c2ccc(C(F)(F)F)cc2)n1C	?	15.8µM*	-4.9%	-11.9%	-5.5%	0.5%
CCCOc1ccc(CCc2n[nH]c(=S)n2Cc2ccccc2)cc1	5.86µM*	2.6%	1.9%	-8.7%	-36.4%	20.2%
CC(SCC(=O)NC12CC3CC(CC(C3)C1)C2)C(=O)O (centres undefined)	2.2%	-8.6%	-1.6%	-16.9%	-7.3%	2.5%
